High-throughput results as filed in PubChem.
This is a sample that favours compounds with a hit; in the whole collection about 11% have one here.
HEK293 tox = kills HEK 293 cells. Potency, µM (titrated, usually from 115 µM), for inactives: at the top dose activity change, negative = cytotoxicity, most hits filed as inhibitors. HEK 293 viability, ATP luminescence (CellTiter-Glo), 48-72 h. hit rate 6.6% among 94,000; also: nearly all actives have a fitted effect of over 60% in size
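Viability of HEK 293 cells, plated at 250 cells/well, was judged by cellular ATP after compound treatment for 48 or 72 hr. Luminescence was imaged 10 min after CellTiter-Glo addition at room temperature.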
Luciferase inh = inhibitors of firefly (Photinus pyralis) luciferase; P08659; purified P. pyralis luciferase, luminescence, biochemical; Potency, µM (series often up to 115 µM), hits mostly inhibitors; hit rate 2.5% among 76,000; AID 1347043; also: nearly all actives have a fitted effect of over 65% in size
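Luminescence read by CCD imager after adding enzyme (10nM final) to wells holding compound, titrated in qHTS. Substrates 10uM each D-luciferin and ATP; buffer 50mM Tris acetate pH 7.5, 10mM Mg acetate, Tween-20, BSA.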
NPR1 antag = blocks ANP-stimulated signaling of human Npr1 receptor. P16066. HEK293 hNpr1 GloSensor cGMP, ANP-stimulated luminescence. Potency, µM (top dose mostly 46.3 µM), inactives show top-dose activity change, negative = inhibition, usual class: inhibitors. hit rate 1.6% among 76,000. AID 1347048; calls by dose curve; also: nearly all actives have a fitted effect of over 60% in size
Target sequence (P16066 whole entry, looked up): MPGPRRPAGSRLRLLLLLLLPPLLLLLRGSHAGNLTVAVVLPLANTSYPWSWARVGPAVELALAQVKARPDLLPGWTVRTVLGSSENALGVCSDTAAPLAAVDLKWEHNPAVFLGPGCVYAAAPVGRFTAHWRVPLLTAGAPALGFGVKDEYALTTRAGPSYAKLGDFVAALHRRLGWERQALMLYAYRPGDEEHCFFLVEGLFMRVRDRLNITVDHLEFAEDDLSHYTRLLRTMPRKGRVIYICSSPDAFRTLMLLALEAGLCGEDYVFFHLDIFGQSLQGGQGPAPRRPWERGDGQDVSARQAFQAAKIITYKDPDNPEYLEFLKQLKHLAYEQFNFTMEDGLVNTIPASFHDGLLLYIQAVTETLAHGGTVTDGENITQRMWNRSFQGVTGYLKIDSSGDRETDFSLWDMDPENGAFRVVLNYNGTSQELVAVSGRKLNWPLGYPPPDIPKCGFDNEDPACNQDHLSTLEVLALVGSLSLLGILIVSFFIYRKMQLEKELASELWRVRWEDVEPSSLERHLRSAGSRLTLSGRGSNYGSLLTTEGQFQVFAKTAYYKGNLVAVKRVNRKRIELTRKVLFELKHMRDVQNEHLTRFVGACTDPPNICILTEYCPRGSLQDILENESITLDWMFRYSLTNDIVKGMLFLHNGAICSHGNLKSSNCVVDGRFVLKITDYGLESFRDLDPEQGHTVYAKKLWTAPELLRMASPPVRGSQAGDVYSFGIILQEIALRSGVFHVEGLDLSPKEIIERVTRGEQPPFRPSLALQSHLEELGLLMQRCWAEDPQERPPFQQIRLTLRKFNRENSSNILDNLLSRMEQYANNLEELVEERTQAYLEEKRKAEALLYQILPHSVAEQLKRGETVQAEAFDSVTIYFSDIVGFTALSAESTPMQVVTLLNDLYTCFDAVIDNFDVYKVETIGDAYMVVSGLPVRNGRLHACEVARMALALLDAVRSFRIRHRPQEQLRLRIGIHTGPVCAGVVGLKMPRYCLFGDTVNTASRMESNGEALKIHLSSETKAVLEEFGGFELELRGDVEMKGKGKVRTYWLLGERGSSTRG
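HEK293 cells stably expressing human Npr1 and cGMP GloSensor pGS-40F, loaded 2 h with 2% GloSensor reagent, given compound 30 min at room temperature. Luminescence read before and 20 min after 0.1 nM hNppA.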
3T3 cytotox = kills NIH 3T3 cells; NIH 3T3 viability, CellTiter-Glo ATP luminescence, 48-72 h; Potency, µM (doses to about 96.7 µM), without a hit: at the top dose activity change, negative = cytotoxicity, hits mostly inhibitors; hit rate 4.3% among 94,000; AID 1345082; also: nearly all actives have a fitted effect of over 55% in size
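Mouse fibroblast NIH 3T3 cells, 400 per well, received compound via pintool and were incubated for 48 or 72 hr prior to CellTiter-Glo ATP luminescence measurement.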
* marks the source's active call; other numbers are inactive results; i = inactive; ? = inconclusive; · = no result shown; [ ] = remark or other dose. Unless noted, calls follow the shape of the dose curve; as a rule, active = well fitted curve in the direction sought with a large enough effect; inconclusive = small, poorly fitted or top-dose-only effect, or another doubt; inactive = no such curve, though single readings can be large; an effect the other way counts as inactive or inconclusive. % is scaled to controls: 0 for no effect and ±100 for the full control effect; potency is read from the fitted curve at half-maximal effect.

SMILES | HEK293 tox | Luciferase inh | NPR1 antag | 3T3 cytotox
CC1(COc2ccc(-c3nc(COc4ccccc4)no3)cn2)CCCNC1 (stereo not drawn) | ? | 35.5µM* | ? | ?
COCCN1C[C@H]2CN(C)c3ccccc3[C@@H]2N(C(=O)c2ccc(C)cc2)CCC1=O | ? | · | · | -27.8%[46.1 µM]
Cc1cc2c(-c3cccnc3)nc(-c3c(C)noc3C)cc2[nH]1 | ? | i | 5.7%[70.6 µM] | ?
COc1cc(OC)cc(-c2nc(C3CC(=O)N(Cc4ccccc4OC)C3)no2)c1 (stereo not drawn) | ? | i | -14.2% | ?
O=C(c1cccnc1)N1CCC(N2C(=O)C3(CCCCC3)C2c2ccncc2)CC1 (stereo not drawn) | -2.2% | · | · | -0.5%
COC(=O)N1CCCC(C(=O)N2CCCC(c3nc4ncccc4[nH]3)C2)C1 (stereo not drawn) | i | · | · | -6.7%
COc1cccc(NC(=O)N(C)CC2CCOCC2)c1 | 13.9% | i | -3.9% | 2.0%
CC(C)C(=O)N1CCC2(CC1)OC(=O)N(Cc1ncccn1)C2(C)c1ccccc1 (stereo not drawn) | 0.4%[172 µM] | i | -0.4%[70.6 µM] | 89.1µM*
O=[S+]1([O-])NCC2(CCCN(Cc3ccc(OC(F)(F)F)cc3)C2)Nc2ccccc21 (stereo not drawn) | ? | i | -24.7% | 44.7µM*
Cn1ccnc1CN1C[C@@H](C(=O)O)C[C@@H](C(=O)NCc2ccncc2)C1 | 3.0% | i | 5.3% | -5.6%
O=C1Cc2c(-c3ccccc3OCc3ccccc3)n[nH]c2CN1Cc1ccccc1 | 50.1µM* | i | -21.2%[70.6 µM] | ?
O=C(c1ccc(-c2ccc(N3CCCCC3)nc2)cc1)N1CCCC1 | ? | 28.2µM* | ? | 39.8µM*
COC(=O)c1ccc2nc(CO[C@H]3CN(Cc4ccc5ccccc5n4)C[C@H]3F)[nH]c2c1 | 100µM* | ? | 1.4%[70.6 µM] | ?
CC1=C[C@@H](CNC(=O)CN(C)C)[C@H](C(C)C)C[C@H]1Cc1nc2ccc(Cl)cc2[nH]1 | ? | i | -3.6%[70.6 µM] | 89.1µM*
CCOc1cc(=O)n2c(c1C(=O)Nc1cc(Cl)ccc1Cl)CCCC2 | -62.6% | i | 4.5% | ?
COc1ccccc1Nc1ccnc(N2CCC(NC(=O)c3ccc(C)cc3)CC2)n1 | ? | · | · | 39.8µM*
COc1ccccc1CN1CCC2(CC1)OC(=O)N(Cc1ccccc1)C2(C)c1ccccc1 (stereo not drawn) | 50.1µM* | i | -12.2% | ?
c1cnc(-c2noc(-c3nc(-c4ccc5c(c4)OCO5)no3)n2)cn1 | 2.1% | i | -8.9% | 2.7%
COc1ccc(NC2=N[C@H]3[C@@H](O)[C@H](O)C[C@H](C(=O)NCc4ccccc4OC)[C@H]3S2)cc1 | i | i | 0.0% | 0.3%
CC(=O)N1CCC(c2nnc3n2C(C(=O)N2CCN(C)CC2)CC3)CC1 (stereo not drawn) | -11.5% | · | · | -17.3%
CN1CCC(Cn2ccc3c(N4CCOCC4)nc(-c4cccc5[nH]ccc45)cc32)CC1 | 63.1µM* | i | -0.5%[70.6 µM] | 35.5µM*
COCc1nc2nc(-c3ccccc3)c(-c3ccc(N4CCN(C)CC4)nc3)cc2n1C | ? | ? | 14.1µM* | ?
Cc1ccccc1-c1nccc2c(=O)cc(-c3cccnc3)oc12 | 112µM* | i | 4.2%[70.6 µM] | 25.1µM*
COc1ccc(-c2cccc(C(=O)NCCCOC(C)C)c2)nn1 | -18.9%[172 µM] | · | · | -26.8%[138 µM]
CCc1ccc(NC(=O)c2cc3n(n2)CC(c2ccc4c(c2)OCO4)OC3)cc1 (stereo not drawn) | 31.6µM* | ? | 11.2µM* | ?
SMILES | HEK293 tox | Luciferase inh | NPR1 antag | 3T3 cytotox
CC1=C[C@@H](CNCCN(C)C)[C@H](C(C)C)C[C@H]1Cc1nnc(C)o1 | -2.0%[172 µM] | i | -2.8%[70.6 µM] | 1.2%[174 µM]
O=C(NC1CCCC1)N1CCN(C(=O)c2nc3cccnc3n(Cc3ccccc3)c2=O)CC1 | i | · | · | -27.2%
CC1=C[C@@H](CNC(=O)c2ccncc2)[C@H](C(C)C)C[C@H]1CC(=O)N1CCCC1 | -19.2%[172 µM] | ? | 4.6%[70.6 µM] | -20.9%[138 µM]
COc1ccc(C2Cn3cnc(C(=O)N4CCC(C(=O)NCC(C)C)CC4)c3CO2)cc1 (stereo not drawn) | -1.7% | i | -1.0% | i
COc1cccc(CN2CCOC3(CCN([S+](=O)([O-])c4ccccc4)CC3)C2=O)c1 | ? | i | -24.5%[70.6 µM] | ?
COc1ccccc1-c1ccc(C(=O)N2CCC(C(=O)N3CCC(Cc4ccccc4)CC3)CC2)cc1 | ? | · | · | 22.4µM*
COc1cccc(-c2cc3c(=O)n(CCNC(=O)c4cccnc4)ccn3n2)c1 | 2.9% | ? | -18.4% | -4.0%
COc1ccccc1Nc1ccnc(N2CCC(NC(=O)c3ccc(F)cc3)CC2)n1 | -29.4% | · | · | -27.8%
COc1cc(F)ccc1-c1nccc2c(=O)cc(N3CCOCC3)oc12 | -6.4%[172 µM] | i | 1.6%[70.6 µM] | 44.7µM*
CC1(Cc2ccc3c(c2)OCO3)CCCN(C(=O)c2cncc(Cl)c2)C1 (stereo not drawn) | 31.6µM* | i | -4.7% | ?
O=[S+]([O-])(NC1CCN(Cc2cccc(-c3ccc(F)c(F)c3)c2)CC1)c1ccccc1 | 28.2µM* | · | · | 20µM*
CN(C)C(=O)NC1CCCN(c2ccc3nnc(-c4ccccc4)n3n2)C1 (stereo not drawn) | ? | · | · | 44.7µM*
COc1ccc(C(=O)NC2CCN(c3ccc4nnc(-c5ccccc5)n4n3)CC2)cc1 | 79.4µM* | · | · | ?
CC1=C[C@@H](CNS(=O)(=O)c2ccccc2)[C@H](C(C)C)C[C@H]1Cc1nnc(-c2ccncc2)o1 | 25.1µM* | i | ? | 20µM*
COc1ccccc1-c1ccc(C(=O)N2CCC(NC(C)=O)CC2)cc1 | ? | · | · | -19.4%
CN1c2cccnc2CN(CC2CCCCC2)CC[C@H]1CO | ? | i | -1.7%[70.6 µM] | 50.1µM*
O=C(Nc1cccc2ccccc12)O[C@@H]1CO[C@H]2[C@@H]1OC[C@@H]2NC(=O)c1ccco1 | -18.7%[172 µM] | i | -5.5%[70.6 µM] | -14.5%[138 µM]
O=C1NC(=NC2CCCCC2)C2(CCN(Cc3cccnc3)C2)N1c1cc(F)cc(F)c1 (stereo not drawn) | -11.0% | · | · | 35.5µM*
CN(C)CCN(C)C(=O)c1ccc(-c2ncc3cnc(-c4cccc(F)c4)cn23)cc1 | 50.1µM* | i | -6.5%[70.6 µM] | 44.7µM*
COc1ccc(-c2cn3cc(C(=O)N(C)C)nc3s2)cc1 | ? | · | · | 89.1µM*
Cc1ccccc1Cc1c(C)nc2c(C(=O)NCCc3noc(-c4cccnc4)n3)cnn2c1C | 89.1µM* | · | · | ?
c1cc(CNC[C@H]2Cn3cc(-c4ccc5c(c4)OCCCO5)nc3CO2)ccn1 | -17.7%[172 µM] | 44.7µM* | -1.9%[70.6 µM] | -19.7%[138 µM]
O=C1Nc2ccc(-c3cccc(C(F)(F)F)c3)cc2C(=O)N2CCN(C(=O)C3CCCC3)C[C@@H]12 | 39.8µM* | i | -2.7% | ?
COc1ccccc1C(=O)NCCn1ccn2nc(-c3ccc(C)c(C)c3)cc2c1=O | -25.8% | i | -4.3% | -26.8%
